# ALOX12 inhib – blocks human 12-lipoxygenase activity | Potency, µM (doses to about 57.1 µM), for the others: at the highest dose activity change, negative = inhibition, hits mostly inhibitors | purified 12-hLO, xylenol orange hydroperoxide absorbance | 150,000 tested, 0.12% active | AID 1452; active = well fitted curve in the direction sought with a large enough effect; inconclusive = small, poorly fitted or top-dose-only effect, or another doubt; inactive = no such curve, though single readings can be large; an effect the other way counts as inactive or inconclusive; note: potency is the fitted concentration of half-maximal effect; nearly all actives have a fitted effect of over 55% in size
#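 Xylenol orange chromogenic assay: hydroperoxide from 12hLO oxidises Fe(II), giving red-shifted Fe(III)-XO absorbance. Conditions: 150 nM enzyme, 40 uM arachidonic acid, 25 mM Hepes pH 7.0, 0.01% Triton X-100, 30 min, room temperature.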
# ALDH1A1 inh – blocks purified human ALDH1A1 activity; P00352; Potency, µM (titrated, usually from 75.3 µM), without a hit: top-dose activity, negative = inhibition, actives largely listed as inhibitors; Purified ALDH1A1, NADH fluorescence, propionaldehyde substrate; 220,000 tested, 7.3% active;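 note: potency is the fitted concentration of half-maximal effect; plate controls were no enzyme wells and a reference inhibitor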
# Target sequence (P00352 whole entry, looked up): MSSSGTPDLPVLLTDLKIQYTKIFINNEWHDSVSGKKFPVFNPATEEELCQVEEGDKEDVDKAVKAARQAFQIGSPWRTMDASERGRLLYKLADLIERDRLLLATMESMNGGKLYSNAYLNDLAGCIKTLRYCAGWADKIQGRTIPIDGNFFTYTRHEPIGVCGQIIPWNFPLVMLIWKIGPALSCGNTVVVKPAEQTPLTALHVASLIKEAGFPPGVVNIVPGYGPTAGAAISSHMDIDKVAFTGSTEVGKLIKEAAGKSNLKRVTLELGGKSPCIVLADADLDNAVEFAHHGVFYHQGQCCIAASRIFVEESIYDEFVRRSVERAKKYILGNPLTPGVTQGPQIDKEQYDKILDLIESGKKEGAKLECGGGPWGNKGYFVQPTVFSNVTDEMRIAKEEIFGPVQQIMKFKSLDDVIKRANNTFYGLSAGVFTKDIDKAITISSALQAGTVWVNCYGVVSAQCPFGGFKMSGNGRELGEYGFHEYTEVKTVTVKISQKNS
# HPGD block – HPGD (human) dehydrogenase inhibition. P15428. purified HPGD, NADH fluorescence kinetic, PGE2 substrate. Potency, µM, for inactives: at the highest dose activity change, negative = inhibition, most hits filed as inhibitors. 150,000 tested, 4.3% active. AID 894; note: potency is the fitted concentration of half-maximal effect
#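 20 nM HPGD preincubated 15 min at room temperature with compound in 50 mM Tris-HCl pH 8, 0.01% Tween 20. Started with 1 mM NAD+ and 30 uM prostaglandin E2; NADH fluorescence (360/450 nm) read 5 times over 30-s intervals, last minus first.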
# IMPase inh – membrane-permeable compound that blocks inositol monophosphatase; AID 901; 120,000 tested, under 10 active; CHO-M1 cells, IP1 accumulation, HTRF TR-FRET ratio; P97697; inhibition (IP1 accumulation), % at 46.1 µM; active = well fitted curve in the direction sought with a large enough effect in the signal ratio, not every such curve was filed as active; inconclusive = small, poorly fitted or top-dose-only effect, or a change in a side signal; inactive = no such curve, though single readings can be large or run the other way; the % refers to the signal ratio;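 note: cells stimulated with carbachol in lithium chloride buffer; plate controls were DMSO basal wells for no effect and reference inhibitor wells for full effect; higher means more IMPase inhibition seen as more IP1 and lower FRET ratio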
# Target sequence (P97697 whole entry, looked up): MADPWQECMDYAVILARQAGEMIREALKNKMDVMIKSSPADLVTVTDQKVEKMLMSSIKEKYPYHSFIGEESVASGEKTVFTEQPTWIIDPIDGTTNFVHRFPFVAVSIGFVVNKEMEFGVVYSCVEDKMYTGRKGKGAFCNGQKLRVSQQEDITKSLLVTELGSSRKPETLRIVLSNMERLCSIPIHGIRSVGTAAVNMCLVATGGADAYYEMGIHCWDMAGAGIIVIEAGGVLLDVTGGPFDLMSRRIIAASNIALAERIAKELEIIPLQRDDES
#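 CHO-M1 cells (CHO stably expressing M1 receptor), compound up to 46 uM final, stimulated with carbachol (50 uM as added) in buffer with 50mM LiCl, pH 7.4, 30 min at 37C. Cytosolic IP1 read by TR-FRET; AC50 from Hill fits.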
# IMPase Li inh – membrane-permeable IMPase blocker, potentiated with lithium; CHO-M1 cells, IP1 TR-FRET (IP-One), carbachol + lithium; Potency, µM (top dose mostly 59.4 µM), without a hit: at the highest dose activity, negative = IMPase inhibition, most hits filed as inhibitors; 210,000 tested, 0.35% active; AID 1457; active = well fitted curve in the direction sought with a large enough effect; inconclusive = small, poorly fitted or top-dose-only effect, or another doubt; inactive = no such curve, though single readings can be large; an effect the other way counts as inactive or inconclusive;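 note: IP1 builds up when IMPase is blocked and the TR-FRET signal falls; potency is the fitted concentration of half-maximal effect; plate controls were basal vehicle for no effect and high inhibitor control for full effect; nearly all actives have a fitted effect of over 50% in size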
#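 CHO cells stably expressing M1 receptor (2000/well, cultured 16–30 h) treated 30 min at 37C with compound plus low lithium. Cytosolic IP1 by TR-FRET (665/620 ratio and 620 channel) after 10 min lysis; AC50 by Hill fit.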
# PNC assembly inh – inhibitors of perinucleolar compartment assembly. AID 2417. 140,000 tested, 3.1% active. PC3M PTB-GFP, PNC prevalence imaging, 16 h; active compounds read low. activity change (PNC), negative = inhibition, % at 10 µM;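 active = readout at or below -70, meaning at least 70% loss of cells showing the perinucleolar compartment, a nuclear body marking cancer cells; inconclusive = readout between -30 and a set limit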;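 note: plate controls were DMSO wells for no effect and camptothecin positive control wells for full effect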
#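 Read-out is percentage of cells bearing a perinucleolar compartment, from automated 20x imaging of fixed, Hoechst-stained PC3M PTB-GFP cells. Cells were seeded 4 h, then exposed 16 h to compound (23 nl of library stock) in duplicate plates.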
# An asterisk follows results filed as active; ? = inconclusive; nt = no result given; [ ] = dose if it differs, or a comment. Only some compounds are listed: those with a hit (about 11% of all), similar ones and a draw of the others. Unless noted, calls come from the whole dose curve; as a rule, active = well fitted inhibition curve with a large enough effect (not every such curve was filed as active); inconclusive = small, poorly fitted or top-dose-only effect, or another doubt; inactive = no such curve, though single readings can be large or run the other way. Unless noted, % is set by controls: 0 for no effect and ±100 for the full control effect.
SMILES,ALOX12 inhib,ALDH1A1 inh,HPGD block,IMPase inh,IMPase Li inh,PNC assembly inh
Cc1[nH]nc(SCC(=O)N2CCC(C)CC2)c1[N+](=O)[O-],-5%,10µM*,6.3µM*,6,54%[38.3 µM],43
CCS(=O)(=O)Nc1ccc(Cc2ccncc2)cc1,-7%,-14%,1.3µM*,9,37%[38.3 µM],?
Cc1ccc2cc(CN(Cc3ccco3)C(=O)c3ccccc3)c(=O)[nH]c2c1C,-5%,?,-26%,1,0%[38.3 µM],-12
COc1cc(NCc2ccc3nc(N)nc(N)c3c2C)cc(OC)c1OC,-6%[0.00818 µM],?,?,nt,13%,nt
CC(=O)O[C@]1(C)CC[C@]23CC1C(C)(C)C2CC[C@@H]3C (some centres not stated),-2%,-5%,-2%,nt,-2%,nt
CCOc1ccccc1C(=O)NC1(C(F)(F)F)C(=O)Nc2c1c(=O)[nH]c(=O)n2-c1ccccc1 (configuration not stated),nt,nt,nt,6,nt,nt
CC(C)Cn1c(-c2csc3ccccc23)n[nH]c1=S,-9%,?,?,0,3%[38.3 µM],?
O=C(CSc1nc(O)cc(=O)[nH]1)N1CCCc2ccccc21,-2%,22µM*,18µM*,-1,16%[38.3 µM],-30
Cc1ccc2nc(N3C(=O)C(O)=C(C(=O)c4cc5ccccc5o4)C3c3cccs3)sc2c1 (configuration not stated),?,20µM*,-28%,?,-25%[38.3 µM],?
CN(C)c1cc[n+](CC(=O)N2c3ccccc3Sc3ccccc32)cc1,nt,8%,nt,nt,27%,nt
O=C(O)/C=C/C(=O)c1ccc(O)cc1,nt,14µM*,nt,nt,nt,nt
C=CCOc1c(Cl)cc(CNc2ccc(N(C)C)cc2)cc1OC,?,2µM*,?,34,154%[38.3 µM],?
COc1ccccc1NC(=S)Nc1cccc2cnccc12,0%,25µM*,-17%,0,2%,18
CCCCN(CCCNC(=O)C1CCN(S(=O)(=O)N2CCOCC2)CC1)Cc1ccccc1,-8%,9%,nt,-2,nt,-2
CCOC(=O)c1cnc2c(OC)cccc2c1Nc1cccc(O)c1,nt,nt,nt,-1,nt,nt
CC(C)c1ccc(C(=O)N2CCCN(C(=O)c3ccc(C(C)C)cc3)CC2)cc1,-2%,7.9µM*,-5%,nt,12%,?
N#CC(=C(/N)Sc1ccccc1N)/C(C#N)=C(\N)Sc1ccccc1N,nt,nt,nt,nt,-4%,nt
CN(C)c1ccc(C2N3CC4(C)CN2CC(C)(C3)C4O)cc1 (configuration not stated),0%,0.89µM*,-24%,4,10%[38.3 µM],2
Cc1ccc(C(=O)Nc2ccc(NC(=O)c3cccs3)cc2)cc1C,nt,nt,nt,11,nt,nt
CC1(C)CC(=O)C(C=NCCc2ccc(O)cc2)=C(O)C1,-1%,?,-13%,1,0%[38.3 µM],19
O=C(COC(=O)c1ccccn1)Nc1cc(Cl)ccc1Cl,-7%,-3%,-4%,-1,-12%[38.3 µM],24
CC(C)[C@H](NC(=O)c1ccccc1Cl)C(=O)Nc1nc(-c2ccccn2)cs1,nt,?,nt,nt,-23%,nt
N#CC1=C(N)NC(SCC(=O)c2ccc(Br)cc2)=C(C#N)C12CCCCC2,-16%,13µM*,-17%,nt,9%,42
COc1ccc(-c2cc(C(=O)N/N=C/c3ccc4c(c3)OCO4)c3ccccc3n2)c(OC)c1,-22%,?,55%,-19,-9%[38.3 µM],17
CC(=O)/C(C#N)=C1\NC(=O)C(Cc2ccc(C)c(C)c2)S1 (configuration not stated),-20%,-10%,-17%,17,-3%[38.3 µM],-108*
SMILES,ALOX12 inhib,ALDH1A1 inh,HPGD block,IMPase inh,IMPase Li inh,PNC assembly inh
CCOc1ccc(CCNC(=O)c2ccc(Nc3nc4ccccc4n4nnnc34)cc2)cc1OCC,nt,nt,nt,7,nt,nt
Oc1c(Cl)cc(Cl)cc1/C=N/c1nc(-c2ccc(Cl)cc2)cs1,nt,10%,nt,nt,nt,nt
O=C(Nc1cc(S(=O)(=O)Nc2ccc(Cl)cc2)ccc1N1CCCCC1)c1ccc(F)cc1,2%,28µM*,?,2,-10%,?
CSc1ccccc1C(=O)C1CCCN(C(=O)c2cc(C(C)C)no2)C1 (configuration not stated),nt,18µM*,nt,nt,-4%,nt
CCCNS(=O)(=O)c1ccc(OCC(=O)OC)cc1,1%,?,-8%,0,12%[38.3 µM],-27
O=C(CSc1nnc(-c2ccncc2)n1Cc1ccco1)Nc1nccs1,-1%,1%,-7%,?,-2%,-100*
O=C(O)CNC(=O)C(Cc1ccccc1)NC(=O)OCc1ccccc1 (configuration not stated),nt,0%,nt,nt,-7%,nt
S=c1[nH]nc(-c2ccc3ccccc3n2)n1-c1ccccc1,1%,?,28µM*,-2,-3%,?
COC(=O)c1ccc2c(=O)n(CC3CCCO3)c(SCC(=O)Nc3ccccc3OC)nc2c1 (configuration not stated),-7%,14µM*,-12%,5,?,?
CCc1sc(/C=C(/C#N)C(N)=S)cc1[N+](=O)[O-],nt,2.2µM*,nt,nt,59%,nt
Cc1ccc(S(=O)(=O)NN=C2CCN(Cc3ccccc3)CC2)cc1,3%,3.5µM*,-4%,nt,-4%,0
CN(C)c1ccc(-c2cc(Nc3ccc(F)cc3)ncn2)cc1,nt,?,nt,nt,-1%,nt
O=S(=O)(NCCNc1ncc(C(F)(F)F)cc1Cl)C(F)(F)F,nt,13%,nt,nt,11%,nt
CCN(CC(=O)NCc1cccs1)c1ccc(S(=O)(=O)N2CCCC2)cn1,nt,2.5µM*,nt,nt,7%,nt
CCCCCC(=O)Nc1cc2[nH]c(=O)cc(COC)c2cc1C,6%,?,?,5,11µM*,?
CCOC(=O)C(C(=O)NCCCN1CCOCC1)C1CCCCC1 (configuration not stated),2%,1%,-8%,9,30%,-100*
Cc1ccccc1NC(=O)c1snc2c(=O)[nH]cnc12,nt,?,nt,nt,-1%,nt
O=[N+]([O-])c1ccccc1-c1cc(-c2ccccc2O)n[nH]1,-10%,?,13µM*,nt,12%,-83*
O=C(N/N=C/c1cccs1)c1cc(-c2ccncc2)nc2ccccc12,0%,?,-15%,nt,7%,-109*
O=C(CCCn1c(=S)[nH]c2ccccc2c1=O)NC1CCCC1,-3%,?,14µM*,-12,-3%[38.3 µM],1
CCN1c2ccccc2NC2C1C(C(C)=O)C(=O)N2c1ccc(Cl)cc1 (configuration not stated),?,14µM*,-13%,10,-6%[38.3 µM],-23
